Data: publication PMC11062922 (Nature Chemical Biology, 2023)
Where two headings read alike, the source gives them in different places.

Legend:
Set-up in all cases: species or system human, MV4-11 + K-562 + COLO205 + SK-N-BE2 + OVCAR-8
AKT3 = settings: read-out: apparent Kd, n = 1
EPHB4 = settings: read-out: apparent Kd; compound concentrations:100 nM and 1000 nM (sheet 'Samples'); n = 1
ERCC2 = settings: read-out: apparent Kd; compound concentrations:100 nM and 1000 nM (sheet 'Samples'); n = 1
FER = settings: read-out: apparent Kd; compound concentrations:100 nM and 1000 nM (sheet 'Samples'); n = 1
PTK2B = settings: read-out: apparent Kd; compound concentrations:100 nM and 1000 nM (sheet 'Samples'); n = 1
TNK1 = settings: read-out: apparent Kd; compound concentrations:100 nM and 1000 nM (sheet 'Samples'); n = 1
TNK2 = settings: read-out: apparent Kd; compound concentrations:100 nM and 1000 nM (sheet 'Samples'); n = 1
ATM = settings: read-out: apparent Kd, n = 1
ATR = settings: read-out: apparent Kd; compound concentrations: 100 nM and 1000 nM (sheet 'Samples'), CATDS: 8.9801947735964505E-2; n = 1
DJA1 = test system: T1, DJA1; settings: read-out: apparent Kd; compound concentrations: 100 nM and 1000 nM (sheet 'Samples'), CATDS: 8.0242865429316204E-2; n = 1
T1 construct: gene DNAJA1

MTOR = settings: read-out: apparent Kd, n = 1
NLK = settings: read-out: apparent Kd, compound concentrations: 100 nM and 1000 nM (sheet 'Samples'), n = 1
PIK3C2A = settings: read-out: apparent Kd; compound concentrations: 100 nM and 1000 nM (sheet 'Samples'), CATDS: 6.5272193721358701E-2; n = 1
PIK3CA = settings: read-out: apparent Kd, n = 1
PRKAG2 = settings: read-out: apparent Kd, n = 1
PTK6 = settings: read-out: apparent Kd; compound concentrations: 100 nM and 1000 nM (sheet 'Samples'), CATDS: 7.5402432247591605E-2; n = 1
RAB14 = settings: read-out: apparent Kd; compound concentrations: 100 nM and 1000 nM (sheet 'Samples'), CATDS: 6.8441155991484606E-2; n = 1
STK16 = settings: read-out: apparent Kd; compound concentrations: 100 nM and 1000 nM (sheet 'Samples'), CATDS: 0.118413696953623; n = 1
GAK = settings: read-out: apparent Kd, n = 1
MAPK10 = settings: read-out: apparent Kd, n = 1
MYLK3 = settings: read-out: apparent Kd, n = 1
PLK4 = settings: read-out: apparent Kd; compound concentrations:100 nM and 1000 nM (sheet 'Samples'); n = 1
PRKACG = settings: read-out: apparent Kd; compound concentrations:100 nM and 1000 nM (sheet 'Samples'); n = 1
PRKAG1 = settings: read-out: apparent Kd; compound concentrations:100 nM and 1000 nM (sheet 'Samples'); n = 1
SIK2 = settings: read-out: apparent Kd; compound concentrations:100 nM and 1000 nM (sheet 'Samples'); n = 1
TNIK = settings: read-out: apparent Kd; compound concentrations:100 nM and 1000 nM (sheet 'Samples'); n = 1
BMPR1B = settings: read-out: apparent Kd; compound concentrations:100 nM and 1000 nM (sheet 'Samples'); n = 1
DDR1 = settings: read-out: apparent Kd; compound concentrations:100 nM and 1000 nM (sheet 'Samples'); n = 1
IRAK3 = settings: read-out: apparent Kd; compound concentrations:100 nM and 1000 nM (sheet 'Samples'); n = 1
MAPK11 = settings: read-out: apparent Kd; compound concentrations:100 nM and 1000 nM (sheet 'Samples'); n = 1
MAPK14 = settings: read-out: apparent Kd, n = 1
MAPK8 = settings: read-out: apparent Kd; compound concentrations:100 nM and 1000 nM (sheet 'Samples'); n = 1
MAPK9 = settings: read-out: apparent Kd, n = 1
MAPKAPK2 = settings: read-out: apparent Kd; compound concentrations:100 nM and 1000 nM (sheet 'Samples'); n = 1
PIK3CD = settings: read-out: apparent Kd; compound concentrations:100 nM and 1000 nM (sheet 'Samples'); n = 1
RIPK2 = settings: read-out: apparent Kd; compound concentrations: 100 nM and 1000 nM (sheet 'Samples'), CATDS: 0.226668000101196; n = 1
CLK4 = settings: read-out: apparent Kd; compound concentrations: 100 nM and 1000 nM (sheet 'Samples'), CATDS: 0.213944296498185; n = 1
CSNK1A1 = settings: read-out: apparent Kd; compound concentrations: 100 nM and 1000 nM (sheet 'Samples'), CATDS: 0.24083982314133201; n = 1
CSNK1D = settings: read-out: apparent Kd; compound concentrations: 100 nM and 1000 nM (sheet 'Samples'), CATDS: 0.19928215700528701; n = 1
PRKCQ = settings: read-out: apparent Kd; compound concentrations: 100 nM and 1000 nM (sheet 'Samples'), CATDS: 0.10805556024324001; n = 1
PRKCZ = settings: read-out: apparent Kd; compound concentrations: 100 nM and 1000 nM (sheet 'Samples'), CATDS: 0.11125426430481999; n = 1
MAP3K1 = settings: read-out: apparent Kd; compound concentrations:100 nM and 1000 nM (sheet 'Samples'); n = 1
NUAK2 = settings: read-out: apparent Kd; compound concentrations:100 nM and 1000 nM (sheet 'Samples'); n = 1
PLK1 = settings: read-out: apparent Kd; compound concentrations: 100 nM and 1000 nM (sheet 'Samples'), CATDS: 0.443689991043278; n = 1
FLT4 = settings: read-out: apparent Kd; compound concentrations: 100 nM and 1000 nM (sheet 'Samples'), CATDS: 0.25804604622039201; n = 1
TTN = settings: read-out: apparent Kd; compound concentrations: 100 nM and 1000 nM (sheet 'Samples'), CATDS: 0.28618499292255201; n = 1
[1] = compound concentrations:100 nM and 1000 nM (sheet 'Samples')

Structure (SMILES): O=C(Nc1c(F)cccc1F)c1cc(C(=O)c2ccccc2F)c[nH]1 [GSK1326180A]
- potency estimated from few doses (AKT3; [1]): 1080 nM
- potency estimated from few doses (EPHB4): 1310 nM
- potency estimated from few doses (ERCC2): 984 nM
- potency estimated from few doses (FER): 920 nM
- potency estimated from few doses (PTK2B): 1070 nM
- potency estimated from few doses (TNK1): 870 nM
- potency estimated from few doses (TNK2): 898 nM

Structure (SMILES): Fc1ccc(-c2ncn(CCCN3CCOCC3)c2-c2ccccn2)cc1 [SB-211742]
- potency estimated from few doses (ATM; compound concentrations: 100 nM and 1000 nM (sheet 'Samples'), CATDS: 0.213303269988698): 181 nM
- potency estimated from few doses (ATR): 854 nM
- potency estimated from few doses (DJA1): 1130 nM
- potency estimated from few doses (MTOR; compound concentrations: 100 nM and 1000 nM (sheet 'Samples'), CATDS: 0.10171258605148099): 648 nM
- potency estimated from few doses (NLK; CATDS: 7.3825275535159302E-2): 1420 nM
- potency estimated from few doses (PIK3C2A): 2110 nM
- potency estimated from few doses (PIK3CA; compound concentrations: 100 nM and 1000 nM (sheet 'Samples'), CATDS: 0.22105458504596001): 172 nM
- potency estimated from few doses (PRKAG2; compound concentrations: 100 nM and 1000 nM (sheet 'Samples'), CATDS: 7.5904360676084706E-2): 1310 nM
- potency estimated from few doses (PTK6): 1330 nM
- potency estimated from few doses (RAB14): 1790 nM
- potency estimated from few doses (STK16): 479 nM

Structure (SMILES): COc1ccc2[nH]c3c4[nH]c5ccc(OC)cc5c4c4c(c3c2c1)C(=O)NC4=O [GW296115X]
- potency estimated from few doses (ATM; [1]): 204 nM
- potency estimated from few doses (GAK; [1]): 543 nM
- potency estimated from few doses (MAPK10; [1]): 1050 nM
- potency estimated from few doses (MTOR; [1]): 741 nM
- potency estimated from few doses (MYLK3; [1]): 834 nM
- potency estimated from few doses (PIK3CA; [1]): 254 nM
- potency estimated from few doses (PLK4): 581 nM
- potency estimated from few doses (PRKACG): 655 nM
- potency estimated from few doses (PRKAG1): 1550 nM
- potency estimated from few doses (PRKAG2; [1]): 1670 nM
- potency estimated from few doses (SIK2): 923 nM
- potency estimated from few doses (TNIK): 1700 nM

Structure (SMILES): CCn1c(=O)c(Oc2ccc(F)cc2F)cc2cnc(NC3CCOCC3)nc21 [RO4367438-000]
- potency estimated from few doses (ATM; [1]): 238 nM
- potency estimated from few doses (BMPR1B): 867 nM
- potency estimated from few doses (DDR1): 1510 nM
- potency estimated from few doses (IRAK3): 1240 nM
- potency estimated from few doses (MAPK10; [1]): 45.1 nM
- potency estimated from few doses (MAPK11): 89.8 nM
- potency estimated from few doses (MAPK14; [1]): 2.49 nM
- potency estimated from few doses (MAPK8): 153 nM
- potency estimated from few doses (MAPK9; [1]): 46.5 nM
- potency estimated from few doses (MAPKAPK2): 8.81 nM
- potency estimated from few doses (PIK3CD): 13.5 nM
- potency estimated from few doses (PRKAG1): 128 nM

Structure (SMILES): COc1cc(Nc2ccnc3ccc(Br)cc23)cc(OC)c1OC [CA93.0]
- potency estimated from few doses (ATM; compound concentrations: 100 nM and 1000 nM (sheet 'Samples'), CATDS: 0.26072592490086599): 205 nM
- potency estimated from few doses (GAK; compound concentrations: 100 nM and 1000 nM (sheet 'Samples'), CATDS: 0.73237388981335505): 22.7 nM
- potency estimated from few doses (NLK; CATDS: 0.15655838953280801): 1500 nM
- potency estimated from few doses (RIPK2): 311 nM

Structure (SMILES): Cc1nc2sc3c(N)ncnc3c2c(C)c1C [RO4241984-000]
- potency estimated from few doses (ATM; compound concentrations: 100 nM and 1000 nM (sheet 'Samples'), CATDS: 0.46387822436217502): 322 nM
- potency estimated from few doses (CLK4): 1410 nM
- potency estimated from few doses (CSNK1A1): 1060 nM
- potency estimated from few doses (CSNK1D): 1710 nM

Structure (SMILES): O=c1c(Oc2ccc(F)cc2F)cc2cnc(NC3CCOCC3)nc2n1C1CC1 [RO4399247-000]
- potency estimated from few doses (AKT3; compound concentrations: 100 nM and 1000 nM (sheet 'Samples'), CATDS: 0.120130462725208): 1390 nM
- potency estimated from few doses (MAPK10; compound concentrations: 100 nM and 1000 nM (sheet 'Samples'), CATDS: 0.16061628875685399): 690 nM
- potency estimated from few doses (MAPK14; compound concentrations: 100 nM and 1000 nM (sheet 'Samples'), CATDS: 0.26404764630767302): 279 nM
- potency estimated from few doses (MAPK9; compound concentrations: 100 nM and 1000 nM (sheet 'Samples'), CATDS: 0.111534825966063): 1740 nM
- potency estimated from few doses (NLK; CATDS: 0.289538211789438): 242 nM
- potency estimated from few doses (PRKCQ): 1930 nM
- potency estimated from few doses (PRKCZ): 1750 nM

Structure (SMILES): C[C@@H](Oc1cc(-n2cnc3ccc(CN4CCN(C)CC4)cc32)sc1C(N)=O)c1ccccc1C(F)(F)F [GSK461364]
- potency estimated from few doses (ATM; [1]): 264 nM
- potency estimated from few doses (MAP3K1): 102 nM
- potency estimated from few doses (NUAK2): 1280 nM
- potency estimated from few doses (PIK3CD): 214 nM
- potency estimated from few doses (PLK1): 42.1 nM

Structure (SMILES): CCN(CC)S(=O)(=O)c1ccc(OC)c(Nc2ncc(-c3ccccc3)o2)c1 [GW572401X]
- potency estimated from few doses (ATM; compound concentrations: 100 nM and 1000 nM (sheet 'Samples'), CATDS: 0.38559803360956002): 233 nM
- potency estimated from few doses (FLT4): 495 nM
- potency estimated from few doses (MYLK3; compound concentrations: 100 nM and 1000 nM (sheet 'Samples'), CATDS: 0.16564230425287901): 1940 nM
- potency estimated from few doses (TTN): 399 nM

Structure (SMILES): O=C1NC(=O)C(N2CCc3ccccc32)=C1c1ccc(Cl)cc1 [SB-333612]
- potency estimated from few doses (ATM; compound concentrations: 100 nM and 1000 nM (sheet 'Samples'), CATDS: 1): 265 nM
